Compound activity from PubChem.
Cycloheximide cs = counter-screen hit for Shiga toxin inhibitors, cycloheximide; 300,000 compounds, 12% hits; cell reporter, cycloheximide protein synthesis inhibition counterscreen; max response, %; AID 2314; in the data active = max response mostly above about 13%, no sharp cut-off; inactive = mostly below about 14%; note: read at 38.3 µM for the half of the compounds with a filed dose
Pf growth 48h = P. falciparum growth inhibition at 48 hours (one generation); P. falciparum luciferase growth in erythrocytes, 48 h; AID 504832; Potency, µM (doses to about 28.7 µM), most hits filed as inhibitors; 310,000 compounds, 5.9% hits
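Compounds are pin-transferred into medium, infected erythrocytes (2% hematocrit, 0.1% parasitemia final) are added, and plates sit one parasite generation at 37 C in 5% CO2. Detection reagent is then added and luminescence measured.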
Pf growth 96h = inhibits malaria parasite growth, 96 h | P. falciparum luciferase reporter growth, 96 h | Potency, µM (titrated, usually from 28.7 µM), usual class: inhibitors | 320,000 compounds, 6.9% hits
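Infected RBCs, 2% Hct / 0.05% parasitemia final; luciferase-reporter P. falciparum; cpd 96 h, 37 C, 5% CO2; luciferase detection reagent; luminescence.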
Sm TGR inh = inhibitors of Schistosoma mansoni thioredoxin glutathione reductase; 360,000 compounds, 3% hits; Potency, µM (doses to about 114 µM), hits mostly inhibitors; Q962Y6; purified TGR, DTNB reduction, TNB absorbance 405 nm; note: nearly all actives have a fitted effect of over 60% in size
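TGR 20 nM + NADPH 100 uM (dispensed conc.), cpd preinc 15 min RT; start with NADPH (500 uM addition) then DTNB (15 mM addition). Kinetic TNB absorbance, 405 nm filter. Four-parameter Hill fit across titration.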
NS1 inh = inhibitors of influenza NS1 protein function. Potency, µM (titrated, usually from 46.1 µM). 270,000 compounds, 0.4% hits; calls by dose curve; note: actives are rising curves; nearly all actives have a fitted effect of over 50% in size
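Compounds were scored for reversing the slow growth caused by influenza A NS1 in S. cerevisiae, measured by optical density at 600 nm. Assay medium contained 2% galactose at pH 6.0; NS1-free yeast of the same strain were the positive control.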
Shiga inhibitor = inhibitors of Shiga toxin in Vero cells | Vero cells, Shiga toxin protein synthesis inhibition reporter | inhibition, % at 38.7 µM | 290,000 compounds, 9.2% hits; in the data active = inhibition mostly above about 28%, no sharp cut-off; inactive = mostly below about 43%
Hits are given with their value; 0 = inactive; ? = inconclusive; - = no result shown. Most compounds without a hit are left out; they make up all but 21% or so of the library. Unless noted, calls come from the whole dose curve; as a rule, active = well fitted curve in the direction sought with a large enough effect; inconclusive = small, poorly fitted or top-dose-only effect, or another doubt; inactive = no such curve, though single readings can be large; an effect the other way counts as inactive or inconclusive.

SMILES | Cycloheximide cs | Pf growth 48h | Pf growth 96h | Sm TGR inh | NS1 inh | Shiga inhibitor
COc1ccc(Cn2c(CNS(=O)(=O)c3ccc4c(c3)CCCC4)nc3cccnc32)cc1 | - | - | - | 0 | - | -
Cc1cc(NCCCO)n2c(nc3ccccc32)c1C#N | 0 | 10.4µM | ? | 0 | 0 | 0
O=S(=O)([N-]c1nc2ccccc2nc1-n1cc[n+](Cc2ccccc2)c1)c1ccc(Cl)cc1 | 0 | ? | ? | 0 | 0 | 0
CCn1c(CSc2nc3ccccc3n2C)nc2ccccc21 | 0 | ? | 0 | 0 | 0 | 0
C=CCN(CC=C)Cc1c(C)[nH]c2ccc(C(=O)OCC)cc2c1=O | 0 | ? | 0 | 0 | 0 | 0
CCN(CC(=O)NCc1cccs1)C(=O)c1ccc(-c2cccc(C(F)(F)F)c2)o1 | - | ? | 9.28µM | ? | - | -
Cc1nnc(NC(=O)CSc2nc3[nH]ncc3c(=O)[nH]2)s1 | 0 | 0 | 0 | 45µM | 0 | 0
COc1c(Cl)cc(Br)c(OC)c1C(=O)NC(=O)Nc1nc(C)cc(C)n1 | 0 | 0 | 0 | 0 | 0 | 0
CCC(=O)N1CCc2cc(S(=O)(=O)N(C)c3ccc(OC)cc3OC)ccc21 | 0 | 0 | 0 | 0 | 0 | 0
Cc1nn(-c2ccccc2)c(C)c1/C=N/NC(=O)c1cc(C23CC4CC(CC(C4)C2)C3)[nH]n1 | 0 | 3.29µM | 2.08µM | 0 | 0 | 0
O=C(/C=C/c1cccs1)NCc1ccc2c(c1)OCO2 | 37 | 0 | 0 | 0 | 0 | 34
CN(C)CC(CCC(CN(C)C)C(O)(c1ccccc1)c1ccccc1)C(O)(c1ccccc1)c1ccccc1 (centres undefined) | 0 | 1.85µM | 1.85µM | 0 | 0 | 0
Cc1ccc(-c2csc3nc(CSc4nnc(-c5ccc(Cl)cc5)n4C)[nH]c(=O)c23)cc1 | 13 | 0 | 0 | 0 | 0 | 0
Cc1cccc(NC(=O)c2ccc3c(Cl)c4c(nc3c2)CCCC4)n1 | 0 | 0 | 0 | 0 | - | 0
Cc1ccc(C(=O)O/N=C2\CCCc3ccccc32)cc1 | 17.8 | 0 | 0 | 0 | 0 | 61.9
CC(C)n1c(=O)c2oc3ccccc3c2n(Cc2ccccc2F)c1=O | - | - | - | 0 | - | -
C[C@H](CCC(=O)O)[C@H]1CC[C@@H]2[C@@H]3CC[C@H]4C[C@@H](O)CC[C@@]4(C)[C@@H]3C[C@H](O)[C@@]21C | - | - | - | - | 0 | -
O=C(C1CC1)N1c2ccccc2Sc2ccccc21 | 0 | 11.7µM | 0 | ? | 0 | 0
CN(C)/C=C(\C=O)c1ncc(C(F)(F)F)cc1Cl | 0 | 0 | ? | ? | - | 0
C=CCn1c(COc2ccc(OC)cc2)nc2ccccc21 | 44 | 0 | 0 | 0 | 0 | 0
CCOc1ccc(-c2nc(CSCC(=O)N3CCN(c4cccc(OC)c4)CC3)c(C)o2)cc1 | 16 | - | ? | ? | 0 | 75
CCN1C(=O)C(CC(=O)Nc2ccc(OC)cc2)N(CCc2ccccc2)C1=S (centres undefined) | 0 | ? | ? | 0 | - | 0
C/C(=N\Nc1ccc([N+](=O)[O-])cc1)c1cc2ccccc2o1 | 0 | 0 | 0 | 0 | 0 | 0
c1ccc(SCCCCN2CCOCC2)cc1 | 15.0 | ? | ? | 0 | 0 | 0
CCCCOc1cccc(-c2nnc(N)s2)c1 | 25 | 0 | 0 | 0 | 0 | 0
SMILES | Cycloheximide cs | Pf growth 48h | Pf growth 96h | Sm TGR inh | NS1 inh | Shiga inhibitor
COc1ccc(C(=O)N2CC(=O)Nc3ccc(C)cc3C2c2ccccc2)cc1OC (centres undefined) | - | - | - | 0 | - | -
COc1ccc(Cl)cc1C(=O)Nc1ccc(NC(=O)c2ccco2)cc1 | 0 | ? | 2.1µM | 0 | 0 | 0
CCCn1c(N)c(C(=O)CSc2nnc(Cc3ccccc3)o2)c(=O)n(C)c1=O | 0 | 8.3µM | ? | 0 | 0 | 0
COc1ccc2c(c1)c(=O)c(S(=O)(=O)c1ccc(Cl)cc1)cn2C | - | - | - | 0 | - | -
CCc1cc2c(-c3ccccc3)cc(=O)oc2c(CN2CCOCC2)c1O | 0 | ? | - | 0 | 0 | 0
Cc1ccccc1C(=O)N1CCC(C(=O)OCc2ccccc2Cl)CC1 | - | ? | 0 | 0 | - | -
CCCCCCCCCCCC(=O)OCC(O)CO (centres undefined) | - | 0 | 0 | - | - | -
CCCS(=O)(=O)c1c(S(=O)(=O)CCC)c2c(N)cccn2c1C(=O)c1ccc(Br)cc1 | 0 | 11.7µM | 0 | ? | ? | 0
CC(C)c1nnc(NC(=O)C2CCN(C(=O)c3ccco3)CC2)s1 | 21.0 | ? | 0 | 0 | 0 | 40.4
O=C1c2ccccc2NC(c2ccc(O)cc2)N1Cc1ccco1 (centres undefined) | 0 | 0 | ? | ? | 0 | 0
O=C(c1ccc2ccccc2c1)N1CCN(c2ccc([N+](=O)[O-])c(N3CCOCC3)c2)CC1 | 26 | 7.4µM | 8.3µM | 0 | 0 | 0
COc1ccc(CNCC(O)(c2ccc(Cl)cc2)c2ccc(Cl)cc2)cc1 | 0 | 1.2µM | 1µM | 0 | 0 | 0
Cn1c(=O)c2c(ncn2CCOC(=O)C(C)(C)Oc2ccc(Cl)cc2)n(C)c1=O | - | 0 | 0 | - | - | -
O=C(O)[C@@H](c1ccccc1)N1Cc2ccccc2C1=O | 0 | - | ? | 0 | 0 | 0
O=C(COc1ccc(NS(=O)(=O)c2ccc(F)cc2)cc1)N1CCOCC1 | 0 | 0 | 0 | 0 | 0 | 0
CCc1ccc(N2CCN(S(=O)(=O)CC34CCC(CC3=O)C4(C)C)CC2)cc1 (centres undefined) | 0 | ? | 0 | 0 | 0 | 0
COc1ccc(CCNC(=O)COc2ccc3c(C)cc(=O)oc3c2)cc1OC | 0 | 0 | 2.94µM | 0 | 0 | 0
COc1ccc(C2Nc3ccccc3C(=O)N2Cc2ccco2)cc1COc1ccccc1F (centres undefined) | 0 | - | 4.1µM | 0 | 0 | 0
Cc1ccccc1NC(=O)CCC(=O)OCC(=O)c1cccc([N+](=O)[O-])c1 | 0 | 0 | 0 | - | 0 | 0
CCCCn1c(=O)n(CC(=O)Nc2ccc(OC)c(Cl)c2)c(=O)c2c1nc(CO)n2CCC | 0 | 10.4µM | - | 0 | 0 | 0
CS(=O)(=O)N1N=C(c2cccs2)CC1c1ccccc1O (centres undefined) | 0 | 0 | 0 | 0 | 0 | 0
CCN1C(=O)c2ccccc2Sc2ccc(NC(=O)Nc3ccc(Br)c(C)c3)cc21 | - | - | - | 0 | - | -
CCC1=C(OC(=O)N(CC)CC)N2C(=O)OC(=NCC3CC3)[C@]2(Cc2ccccc2)[C@H]2C1=CC[C@H]1C(=O)N(CC)C(=O)[C@H]12 | 0 | 7.4µM | 13µM | 0 | 0 | 0
CCOc1ccccc1NC(=O)c1cc(S(=O)(=O)N2CCOCC2)cn1C | - | - | - | 0 | - | -
CC(C)(C)C(=O)N1CCN(c2ccnc3cc(Cl)ccc23)CC1 | 0 | ? | 0 | 0 | 0 | 0
SMILES | Cycloheximide cs | Pf growth 48h | Pf growth 96h | Sm TGR inh | NS1 inh | Shiga inhibitor
COc1ccc(NS(=O)(=O)c2ccc(N/N=C(\C)c3ccncc3)c([N+](=O)[O-])c2)cc1 | 0 | ? | 0 | 0 | ? | 0
Cc1nnc2c(N3CCN(CCO)CC3)nc3ccccc3n12 | 0 | 0 | 13µM | 0 | 0 | 0
Cc1cc(C)nc(N/N=C/c2cccc([N+](=O)[O-])c2)n1 | 0 | 0 | 0 | 0 | 0 | 0
O=C(Nc1ccon1)c1ccc(Cl)s1 | 15 | 0 | 0 | 0 | 0 | 0
COc1ccc(-c2cc(C(F)(F)F)nc(NC3CCCC3)n2)cc1OC | 0 | 15µM | 0 | 0 | 0 | 0
CCCCOc1ccc(/C=C/C(=O)NCCc2nc3ccccc3[nH]2)cc1 | 0 | ? | 11.7µM | 0 | 0 | 0
COc1ccc(C(=O)N(C)CCCC2CCCC2)cc1OC1CCN(C(C)C)CC1 | 0 | 0 | 0 | 0 | 0 | 0
CC(C)N1CCC(N2CCN(CCCc3ccccc3)CC2CCO)CC1 (centres undefined) | 0 | ? | ? | 0 | 0 | 0
CCOc1ccc(CCNC(=O)COC(=O)CCc2cc(OC)c(OC)c(OC)c2)cc1OCC | - | 13µM | ? | 0 | - | -
CCSc1nc(N)c(C#N)c(-c2ccco2)c1C#N | 0 | 0 | ? | 0 | 0 | 0
c1ccc2c(Cn3nnc4ccccc43)cccc2c1 | 0 | 0 | - | 0 | 0 | 0
O=C(O)/C=C\C(=O)Nc1ccccc1C(=O)NC1CCCCC1 | 42.4 | 0 | 0 | 0 | 0 | 64.7
